High-throughput results as filed in PubChem BioAssay.
This is a sample that favours compounds with a hit; in the whole collection about 5.7% have one here.
KB-V1 cytotox: kills drug-selected multidrug resistant KB-V1 cells; 400,000 compounds, 3.4% hits; Potency, µM (top dose mostly 46.1 µM), hits mostly cytotoxic; AID 1347076; KB-V1 MDR cells viability, CellTiter-Glo, 72 h; note: potency is the fitted concentration of half-maximal effect; nearly all actives have a fitted effect of over 60% in size
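KB-V1 MDR subline cells in DMEM (phenol-red free, 10% FBS) exposed to compounds in qHTS concentration series for 72 h at 37 degrees C. Viability read by CellTiter-Glo luminescence; concentration-effect curves fitted after normalization and correction.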
PI4K2A block: blocks human PI4K2A kinase activity; purified PI4K2A, ADP-Glo luminescence, 1 h; hits give low values; activity change, negative = inhibition, % at 76.9 µM; 420,000 compounds, 0.13% hits; in the data active = activity change below about -50%; inconclusive = mostly about -30% to -49%;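 note: -100% = wells without enzyme as full effect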
Target sequence (Q9BTU6 whole entry, looked up): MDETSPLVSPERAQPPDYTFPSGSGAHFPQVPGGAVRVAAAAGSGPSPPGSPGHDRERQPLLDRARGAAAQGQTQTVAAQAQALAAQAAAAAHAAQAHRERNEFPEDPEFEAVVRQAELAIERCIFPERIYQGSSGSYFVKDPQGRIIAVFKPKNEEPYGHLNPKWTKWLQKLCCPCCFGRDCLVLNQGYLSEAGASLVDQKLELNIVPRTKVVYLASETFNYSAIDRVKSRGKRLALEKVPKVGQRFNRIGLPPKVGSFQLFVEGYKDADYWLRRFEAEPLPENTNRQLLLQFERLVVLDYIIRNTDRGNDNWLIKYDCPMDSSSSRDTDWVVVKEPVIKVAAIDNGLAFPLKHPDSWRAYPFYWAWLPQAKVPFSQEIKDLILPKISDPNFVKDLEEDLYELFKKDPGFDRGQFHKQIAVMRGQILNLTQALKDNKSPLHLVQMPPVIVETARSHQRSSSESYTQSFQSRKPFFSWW
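ADP-Glo luminescence measured ADP generated by PI4K2A enzyme (4 ug/mL before mixing) with 1.2 mM PI substrate (pre-mix) and 300 microM ATP (pre-mix). Tris pH7.5 buffer with MgCl2, Triton X-100; 1 h reaction at ambient temperature.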
Giardia kill: Giardia lamblia killing. Giardia lamblia trophozoite viability. activity change, % at 7.66 µM, hits read low. 340,000 compounds, 0.15% hits. AID 540267; in the data active = activity change below about -80%; inconclusive = between about -30% and that limit;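 note: parasites exposed to compound for two days anaerobically before the ATP read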
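Trophozoites 100 cells/well + cpd; 48 hrs, 37 deg C, anaerobic. ATPLite 1-Step added, 15-30 min RT, luminescence read (ATP-based viability).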
Nrf2 inh: blocks Nrf2 signaling. Potency, µM (series often up to 46 µM), for inactives: at the highest dose activity change, negative = inhibition, actives largely listed as inhibitors. A549 ARE-Fluc reporter, luciferase luminescence, 18-24 h. 360,000 compounds, 2.1% hits; note: potency is the fitted concentration of half-maximal effect; nearly all actives have a fitted effect of over 60% in size
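Two sequential reads on A549 ARE_Fluc cells exposed to compound for 18-24 h: a CellTiter-Fluor fluorescence read for viability, then a luciferase luminescence read for Nrf2/ARE activity.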
A549 viability: kills or reduces viability of A549 cells in Nrf2 counter-screen; 390,000 compounds, 0.16% hits; A549 ARE-Fluc cells, CellTiter-Fluor viability, 18-24 h; Potency, µM (highest dose often 46 µM), for the others: at the highest dose activity change, negative = cytotoxicity, actives largely listed as inhibitors; AID 504648; note: potency is the fitted concentration of half-maximal effect
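A549 ARE-Fluc cells in 5% FBS OPTI-MEM, 5000 cells/well, rested 2 h then exposed to compounds in concentration-response for 18-24 h at 37 °C. Viability by CellTiter-Fluor fluorescence (Ex 405/Em 525) after 30 min; luciferase luminescence (BugLite, 15 min, RT) read afterwards.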
KB-3-1 tox: KB-3-1 parental cell cytotoxicity; KB-3-1 viability, CellTiter-Glo ATP luminescence, 72 h; Potency, µM (top dose mostly 46.1 µM), most hits filed as cytotoxic; AID 1347075; 400,000 compounds, 1.4% hits; note: potency is the fitted concentration of half-maximal effect; nearly all actives have a fitted effect of over 60% in size
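Cytotoxicity measured as CellTiter-Glo luminescence after 72 h at 37 C. Compound titrations were pinned onto drug-naive KB-3-1 parental adenocarcinoma cells grown in DMEM with 10% FBS, and normalized data fitted to concentration-response curves.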
* marks the source's active call; other numbers are inactive results. Unless noted, calls come from the whole dose curve; as a rule, active = well fitted curve in the direction sought with a large enough effect; inconclusive = small, poorly fitted or top-dose-only effect, or another doubt; inactive = no such curve, though single readings can be large; an effect the other way counts as inactive or inconclusive. Unless noted, % is set by controls: 0 for no effect and ±100 for the full control effect.

`N=c1c2c(ncn1-c1ccccc1)Oc1ccc3ccccc3c1C2c1ccc2c(c1)CCO2` (configuration not stated) gave Nrf2 inh inconclusive and A549 viability 16µM*.
Screening Cc1cccc(Nc2nnc(SCC(=O)Nc3cccnc3Cl)s2)c1 returned KB-V1 cytotox 15µM*, PI4K2A block -1, Giardia kill 8, Nrf2 inh 17%, A549 viability -1% and KB-3-1 tox inactive.
CC(=O)Nc1ccc(CNc2nc3cc(-c4ccsc4)sc3c(=O)n2C)cc1 was read as KB-V1 cytotox 23µM*, PI4K2A block 3 and KB-3-1 tox inconclusive.
`Nn1c(SCC(=O)N2c3ccccc3Sc3ccc(Cl)cc32)nnc1-c1n[nH]c2c1CCC2` gave PI4K2A block 3.
CC(=O)C1=C(O)C2(C)c3c(O)c(C)c(O)c(C(C)=O)c3OC2CC1=O (configuration not stated) was read as KB-V1 cytotox 16µM*, PI4K2A block 8 and KB-3-1 tox inactive.
`COCCNC(=O)c1ccc(-c2nc(CN3CCc4ccccc43)c(C)o2)cc1` gave KB-V1 cytotox 10µM*, PI4K2A block -3, A549 viability 0% and KB-3-1 tox inconclusive.
`CCOc1ccccc1NC(=O)C(=O)CC(=O)c1ccc(OC)cc1` gave KB-V1 cytotox 16µM*, PI4K2A block 0, Giardia kill -12, Nrf2 inh -1%, A549 viability -1% and KB-3-1 tox inactive.
Screening O=C(NC1CCCCN(Cc2ccc(Cl)cc2)C1=O)C(c1ccccc1)c1ccccc1 (configuration not stated) returned PI4K2A block -3.
CCn1ncc(Br)c1C(=O)Nc1ccc2c(c1)OCCO2 was read as KB-V1 cytotox 21µM*, PI4K2A block 5, Giardia kill 15, Nrf2 inh inconclusive, A549 viability 16% and KB-3-1 tox inconclusive.
For N#C/C(=C(/O)CCl)c1nnc2n1CCCCC2 the results were KB-V1 cytotox inactive, PI4K2A block -1, Giardia kill 35, Nrf2 inh 3%, A549 viability -1% and KB-3-1 tox inactive.
Screening CCOC(=O)N1CCN(C(=O)c2ccc(Oc3ccc([N+](=O)[O-])cc3)cc2)CC1 returned KB-V1 cytotox 7.3µM*, PI4K2A block 5, Giardia kill 2, Nrf2 inh 26µM*, A549 viability -9% and KB-3-1 tox inactive.
For COc1ccc2c(c1)CCCN2C(=O)C1CCCN(S(=O)(=O)c2cccs2)C1 (configuration not stated) the results were PI4K2A block -6.
CCN(CC)c1ccc2nc3c(=O)n(C)c(=O)n(C)c3nc2c1 was read as PI4K2A block -8, Nrf2 inh -6% and A549 viability -13%.
Screening C=CCOc1nc2c(c(=O)n(C)c(=O)n2C)n1Cc1ccccc1 returned KB-V1 cytotox 8.2µM*, PI4K2A block 0, Giardia kill -2, Nrf2 inh inconclusive, A549 viability 1% and KB-3-1 tox inconclusive.
COC(=O)c1cccc(S(=O)(=O)N2CCC(NC(=O)NC34CC5CC(CC(C5)C3)C4)CC2)c1 was read as KB-V1 cytotox 12µM*, PI4K2A block -1, Giardia kill 4, Nrf2 inh -12%, A549 viability -1% and KB-3-1 tox inactive.
CCCCNc1nc(-c2ccccc2)c(C(=O)OCC)cc1C#N was read as KB-V1 cytotox 18µM*, PI4K2A block -2, Giardia kill -4, A549 viability inconclusive and KB-3-1 tox inconclusive.
Screening O=C(OCc1cn(Cc2cccc(Cl)c2)nn1)N1CCOCC1 returned PI4K2A block -1.
For CCOC(=O)CNc1nc(C(C)(C)C)nc2c1nnn2Cc1ccccc1Cl the results were KB-V1 cytotox 5.8µM*, PI4K2A block -1, Giardia kill -20, A549 viability 5% and KB-3-1 tox inconclusive.
Screening COC(=O)c1cccc(S(=O)(=O)N2CCC(c3nc4ccccc4o3)CC2)c1 returned KB-V1 cytotox inactive, PI4K2A block 0, Giardia kill 14, Nrf2 inh inconclusive, A549 viability -4% and KB-3-1 tox inactive.
`NCCCC(N)CC(=O)NCC1NC(=O)C(CO)NC(=O)C(N)CNC(=O)C(C2CCN=C(N)N2)NC(=O)C(=CNC(N)=O)NC1=O` (configuration not stated) gave PI4K2A block inactive.
Screening O=C(c1ccccc1)c1ccc(C(=O)N2CCCC(C(F)(F)F)C2)cc1 (configuration not stated) returned KB-V1 cytotox inactive, PI4K2A block 6, Giardia kill 4, Nrf2 inh -3%, A549 viability -3% and KB-3-1 tox inactive.
`O=C(CCN1C(=O)c2ccccc2Sc2ncccc21)Nc1ccc(F)cc1` gave PI4K2A block -15, Nrf2 inh 4% and A549 viability 8%.
Cc1nnc(C)n1N=Cc1ccc(Cl)c([N+](=O)[O-])c1 was read as PI4K2A block 3.
Cc1ccc(Cn2ccc(NC(=O)c3nn(C)cc3[N+](=O)[O-])n2)cc1 was read as KB-V1 cytotox 10µM*, PI4K2A block -2, Giardia kill 6, Nrf2 inh 14%, A549 viability -4% and KB-3-1 tox inconclusive.
`CCOC(=O)c1ccc(Oc2cn[nH]c2-c2ccc(O)cc2O)cc1` gave KB-V1 cytotox inactive, PI4K2A block 2, Giardia kill 3, Nrf2 inh inconclusive, A549 viability 6% and KB-3-1 tox 23µM*.
For CC(=O)O[C@]1(C(C)=O)CC[C@H]2[C@@H]3C=C(C)C4=CC(=O)CC[C@@H]4[C@H]3CC[C@@]21C the results were KB-V1 cytotox inconclusive, PI4K2A block 5, Giardia kill -1, Nrf2 inh inconclusive, A549 viability 1% and KB-3-1 tox inactive.
